# High-throughput results as filed in PubChem.
# A selection: hits, their analogues and other compounds. The true share with any hit is near 2.3%.
# UbGFP stabilizer: Ubiquitin-GFP Assay. 67,000 tested, under 10 active. Ubiquitin-GFP reporter cells, proteasome inhibition, GFP fluorescence; response scale: untreated = 0%, 10 µM MG-132 = 100%. AID 526, 2006. Potency, µM (titrated, usually from 45.9 µM), inactives show at the highest dose activation (GFP accumulation), usual class: activators; active means well fitted activation curve with a large enough effect, not every such curve was filed as active; inconclusive means small, poorly fitted or top-dose-only effect, or another doubt; inactive means no such curve, though single readings can be large or run the other way; further: potency means the concentration at half of the fitted maximal effect
#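 U2OS cells expressing ubiquitin(G76V)-GFP, seeded overnight in 0.5% FBS medium, then treated 4 hr at 37 C across 46 uM to 2.9 nM. GFP-positive cells counted by laser cytometry (488 ex/515 em); %activity scaled between basal and 10 uM MG-132.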
# Epigenetic mod: qHTS Assay for Epigenetic Modulators | mouse C127i GFP locus derepression, cytometry, 30 h | Potency, µM (highest dose often 46.1 µM), inactives show at the top dose GFP derepression (activation) | hit rate 0.09% among 68,000 | AID 597, 2007; further: % of control where 0% means no effect
#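 Murine C127i mammary cells carrying a silenced, stably integrated CMV-driven GFP reporter were treated with compound for 30 hours at 37 C. After PBS washes, GFP-positive cells were counted by laser-scanning microplate cytometry.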
# Tau filament bind: qHTS Assay for Tau Filament Binding. hit rate 2% among 71,000. Microtubule-associated protein tau (Homo sapiens), P10636. Potency, µM (highest dose often 57.1 µM), without a hit: at the top dose activity change, negative = inhibition. recombinant tau filaments, thioflavin S fluorescence, 15 h; filaments grown with octadecylsulfate alongside compound;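 further: potency means the concentration at half of the fitted maximal effect; on the % scale 0 is the no-effect control and ±100 the full control effect; actives lower thioflavin S fluorescence by blocking filaments or displacing dye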
#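 Quantitative HTS: thioflavine S signal from ODS-induced tau filaments, excited at 450 nm, emission 510 nm. Conditions: 1 uM tau, 30 uM ODS, 15 h at 37 C, pH 7.4.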
# HBB splicing: qHTS Assay for Modulators of Hemoglobin Beta Chain Splicing | hit rate 0.06% among 65,000 | HBB splicing reporter cell assay, activation; EGFP reporter with mutant IVS2-654 intron; response scale: normalised to 500 nM splice-correcting PNA | Potency, µM (titrated, usually from 46.1 µM), inactives show at the highest dose activation, actives largely listed as activators; further: potency means the concentration at half of the fitted maximal effect; 0% is about no effect
#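 HeLa cells stably expressing EGFP interrupted by mutant beta-globin intron 2 (IVS2-654), 500/well in 2% FCS. Treated with compound for 2 days at 37C. Splicing correction scored as total well GFP intensity (488 nm excitation, 500-520 nm emission); 500 nM antisense PNA served as control.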
# 15-hLO-2 inh: qHTS Assay for Inhibitors of 15-hLO-2 (15-human lipoxygenase 2); Polyunsaturated fatty acid lipoxygenase ALOX15B (Homo sapiens), O15296; purified 15hLO-2, xylenol orange hydroperoxide absorbance; Potency, µM (titrated, usually from 57.1 µM), inactives show at the top dose activity change, negative = inhibition, hits mostly inhibitors; hit rate 0.56% among 110,000; AID 881, 2007; further: potency means the concentration at half of the fitted maximal effect; on the % scale 0 is the no-effect control and ±100 the full control effect; nearly all actives have a fitted effect of over 60% in size
#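 Screening format was qHTS against 50 nM purified 15hLO-2 in Hepes pH 7.5 with detergent. Activity follows hydroperoxide formation from 45 uM arachidonic acid, measured as 573:405 nm absorbance ratio of the ferric-xylenol orange complex.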
# ALOX15 inhib: qHTS Assay for Inhibitors of 15-hLO (15-human lipoxygenase). Polyunsaturated fatty acid lipoxygenase ALOX15 (Homo sapiens), P16050. purified 15hLO-1, xylenol orange hydroperoxide absorbance. Potency, µM (doses to about 57.1 µM), for inactives: at the top dose activity change, negative = inhibition, most hits filed as inhibitors. hit rate 1.4% among 74,000. AID 887, 2007; further: potency means the concentration at half of the fitted maximal effect; on the % scale 0 is the no-effect control and ±100 the full control effect; nearly all actives have a fitted effect of over 55% in size
#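 Hydroperoxide formed from arachidonic acid (50 uM) by purified human 15hLO-1 (40 nM) oxidizes ferrous iron, and the ferric-xylenol orange complex is read at 573 versus 405 nm. Compounds were preincubated 15 min; reaction ran 6 min at room temperature.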
# Tau ThS bind: Tau ThS binding assay | hit rate 40% among 60 | Potency, µM | recombinant tau filaments, Thioflavin S fluorescence displacement | shares compounds with Tau filament bind; calls by dose curve
# aSyn ThS displ: Alpha-synuclein ThS binding assay. shares compounds with Tau filament bind. recombinant alpha-synuclein fibrils, ThS fluorescence displacement. Potency, µM. hit rate 40% among 60. AID 937, 2007; calls by dose curve
# Abeta ThS bind: Beta amyloid ThS binding assay; hit rate 50% among 60; Abeta1-42 fibrillization, thioflavin S fluorescence, overnight 37 C; Potency, µM; shares compounds with Tau filament bind; AID 956, 2007; calls by dose curve
# Target sequence (P05067 whole entry, looked up): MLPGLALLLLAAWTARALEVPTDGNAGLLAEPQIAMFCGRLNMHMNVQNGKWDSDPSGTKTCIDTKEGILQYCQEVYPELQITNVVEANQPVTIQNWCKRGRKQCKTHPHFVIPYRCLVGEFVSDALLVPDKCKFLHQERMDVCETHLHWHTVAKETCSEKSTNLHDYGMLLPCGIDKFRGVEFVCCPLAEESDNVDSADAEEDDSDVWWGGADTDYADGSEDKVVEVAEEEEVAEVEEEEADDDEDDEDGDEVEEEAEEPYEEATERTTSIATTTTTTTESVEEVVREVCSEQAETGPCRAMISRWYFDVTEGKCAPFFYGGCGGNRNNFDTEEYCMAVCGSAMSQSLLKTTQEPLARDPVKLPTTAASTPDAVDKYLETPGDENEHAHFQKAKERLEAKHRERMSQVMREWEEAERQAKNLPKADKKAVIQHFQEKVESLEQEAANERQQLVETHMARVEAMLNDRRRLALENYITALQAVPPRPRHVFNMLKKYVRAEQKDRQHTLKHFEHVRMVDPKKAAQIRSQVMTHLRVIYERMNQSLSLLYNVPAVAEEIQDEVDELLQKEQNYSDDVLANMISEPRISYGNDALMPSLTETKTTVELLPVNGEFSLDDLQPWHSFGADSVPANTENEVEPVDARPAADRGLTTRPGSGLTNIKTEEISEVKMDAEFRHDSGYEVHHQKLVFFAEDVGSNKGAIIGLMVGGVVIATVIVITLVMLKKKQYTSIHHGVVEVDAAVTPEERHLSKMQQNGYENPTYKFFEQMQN
# Starred values were filed as active, the others as inactive; i = inactive; ? = inconclusive; nt = no result given; [ ] = dose if it differs, or a comment. Unless noted, the call rests on the fitted dose curve; in most records, active means well fitted curve in the direction sought with a large enough effect; inconclusive means small, poorly fitted or top-dose-only effect, or another doubt; inactive means no such curve, though single readings can be large; an effect the other way counts as inactive or inconclusive.
SMILES,UbGFP stabilizer,Epigenetic mod,Tau filament bind,HBB splicing,15-hLO-2 inh,ALOX15 inhib,Tau ThS bind,aSyn ThS displ,Abeta ThS bind
O=C1[C@H]2[C@H]3[C@H](O)[C@H](O)C/C(=N/OC[C@@H](O)COCc4ccco4)[C@@H]3CC[C@@H]2C(=O)N1Cc1ccccc1,nt,nt,nt,2%[9.22 µM],nt,5%[11.4 µM],nt,nt,nt
O=C(O)c1ccc(Cl)c(S(=O)(=O)Nc2ccccc2F)c1,nt,nt,nt,nt,nt,-9%,nt,nt,nt
NNC(=O)[C@@H](O)[C@H](O)[C@H](O)CO,-8%[9.17 µM],-1%[9.22 µM],-4%[11.4 µM],1%[9.22 µM],-4%[11.4 µM],4%[11.4 µM],nt,nt,nt
[N-]=[N+]=Nc1ccc(C(=O)CSC[C@@H](NC(=O)CC[C@@H](N)C(=O)O)C(=O)NCC(=O)O)cc1,10%,-2%,1%,0%,-26%,4%,nt,nt,nt
Cc1ccc2nc(NC(=O)C3CCN(S(=O)(=O)c4cccc5nsnc45)CC3)sc2c1,-10%,-3%,5µM*,-1%,nt,?,i,?,i
Nc1ccccc1NC(=O)c1ccccc1,0%,1%,i,-2%,-6%,4%,i,i,i
CCCCCCCCCCCCC/C=C\[C@H](O)[C@H](N)CO,-2%,-2%,-12%,2%,nt,nt,nt,nt,nt
COc1ccc(-n2c(=O)c(-c3ccccc3)nc3cnc(N4CCNCC4)nc32)cc1,3%,5%[9.22 µM],?,0%,-4%,15%,nt,nt,nt
Nc1cc(-c2cccc(F)c2)nn1S(=O)(=O)c1cccc2nsnc12,9%,0%,16µM*,-1%,nt,-17%,nt,nt,nt
COc1ccc(S(=O)(=O)N2CCN(C)CC2)c2ccccc12,6%,nt,-15%,-1%,1%,13%,nt,nt,nt
COc1cccc(Cn2c(=O)c(-c3cccs3)nc3cnc(Nc4ccccc4)nc32)c1,1%,0%[9.22 µM],157%,3%,3%,5%,nt,nt,nt
O=C(OCC(=O)N1CCN(C(=O)c2ccco2)CC1)c1cc(-c2ccco2)nc2ccccc12,nt,nt,nt,nt,13µM*,nt,nt,nt,nt
COCCn1c(=O)c(-c2ccccc2)nc2cnc(Nc3cccc(OC)c3)nc21,3%,-2%[9.22 µM],30%,2%,-4%,-3%,nt,nt,nt
O=C(Nc1ccc(Cl)cc1)c1cccs1,nt,nt,nt,nt,1%,nt,nt,nt,nt
CC(=O)N[C@@H]1CONC1=O,-8%[9.17 µM],-1%[9.22 µM],4%[11.4 µM],4%[9.22 µM],-5%[11.4 µM],2%[11.4 µM],nt,nt,nt
CC(=O)C1=C(C)NC(SCC(=O)c2ccc(Cl)cc2Cl)=C(C#N)C1c1ccco1 (centres undefined),-8%,2%,110%,-2%[9.22 µM],-27%,13µM*,nt,nt,nt
CCOc1ccccc1CNC(=O)c1cc2oc3ccccc3c2n1C,nt,nt,nt,nt,9%,nt,nt,nt,nt
CC1(C)CC(=O)C(C(=O)CCCCC(=O)C2C(=O)CC(C)(C)CC2=O)C(=O)C1,-9%,-3%,-36%,-1%,6%,0%,i,i,i
Cc1ccc2nc(-c3ccc(N=Nc4cc(S(=O)(=O)O)c5ccccc5c4O)cc3)sc2c1S(=O)(=O)O,nt,nt,nt,nt,nt,nt,2.1µM*,9.5µM*,?
Nc1ccc2nc(-c3ccc(Cl)cc3)[nH]c2c1,3%,nt,7.9µM*,0%,38%,-12%,i,?,?
CC[C@H](CN(C)C)C(=O)c1ccco1,2%[9.17 µM],2%[9.22 µM],2%[11.4 µM],1%[9.22 µM],1%[11.4 µM],6%[11.4 µM],nt,nt,nt
O=c1cc(-c2ccccc2O)oc2c1ccc1ccccc12,-4%,-2%[9.22 µM],10%,nt,-5%,5%[25.6 µM],nt,nt,nt
Cc1ccc(/C=N/c2sc3c(c2C#N)CCC3)s1,-5%,0%,2.5µM*,-1%,-8%,-4%,i,?,i
Cc1ccc2nc(NC(=O)C3CCCN(S(=O)(=O)c4cccc5nsnc45)C3)sc2c1 (centres undefined),-10%,0%,7.9µM*,0%,4%,?,i,?,i
c1ccc(-c2nc(N3CCOCC3)c3ccccc3n2)nc1,0%,0%,-4%,-3%[57.5 µM],35%,53%,nt,nt,nt
CN(C)c1ccc(C(=C2C=CC(=[N+](C)C)C=C2)c2ccc(N(C)C)cc2)cc1,nt,nt,0.13µM*,-1%,?,-3%,0.18µM*,0.15µM*,0.15µM*
Cc1cccn2c(=O)c3cc(C(=O)NCCN4CCOCC4)c(=N)n(CCc4ccccc4)c3nc12,2%,7%,0.5µM*,1%[9.22 µM],14%,-4%,i,?,i
O[C@@H](c1cc(-c2ccc(Cl)cc2)nc2ccccc12)[C@@H]1CCCCN1,12%[9.17 µM],2%[9.22 µM],7%[11.4 µM],2%[9.22 µM],22%[11.4 µM],8%[11.4 µM],nt,nt,nt
